Assay results published in the supplement of paper PMC6089552.
The whole screen tested about 3,200 compounds, of which about 300 (9.4%) showed activity. The full list was thinned out, with actives kept by preference.

Tested on: A673/TR/shEF
Experiment: cell viability (LOESS-normalised, relative to median of negative controls) (log2 ratio); higher = more viable cells (less compound effect), active = hit call of the paper (over 3 MAD below the median)
Settings: treatment time: 72 h
How it was run: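 A673/TR/shEF Ewing sarcoma cells were plated at 1,500 per well in 384-well plates and cultured with or without doxycycline, added 24 h before compounds, to induce EWS-FLI1 shRNA knockdown. Library compounds at two or more concentrations, alongside DMSO controls, were applied for three days. Cell viability was measured by CellTiter-Glo luminescence on an Envision reader. Readings were LOESS-corrected per plate, divided by the median of negative controls and log2-transformed, and hits were wells lying at least three median absolute deviations from the median of all screened wells.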

[1] = 0.25 µM, library screen: screen1, EWS-FLI1 expression: high (no doxycycline)
[2] = 0.25 µM, library screen: screen1, EWS-FLI1 expression: low (doxycycline-induced shRNA knockdown)
[3] = 0.25 µM, library screen: screen2, EWS-FLI1 expression: high (no doxycycline)
[4] = 0.25 µM, library screen: screen2, EWS-FLI1 expression: low (doxycycline-induced shRNA knockdown)
[5] = 2.5 µM, library screen: screen1, EWS-FLI1 expression: high (no doxycycline)
[6] = 2.5 µM, library screen: screen1, EWS-FLI1 expression: low (doxycycline-induced shRNA knockdown)
[7] = 2.5 µM, library screen: screen2, EWS-FLI1 expression: high (no doxycycline)
[8] = 2.5 µM, library screen: screen2, EWS-FLI1 expression: low (doxycycline-induced shRNA knockdown)
[9] = 0.025 µM, library screen: screen1, EWS-FLI1 expression: high (no doxycycline)
[10] = 0.025 µM, library screen: screen1, EWS-FLI1 expression: low (doxycycline-induced shRNA knockdown)
[11] = 25 µM, library screen: screen1, EWS-FLI1 expression: high (no doxycycline)
[12] = 25 µM, library screen: screen1, EWS-FLI1 expression: low (doxycycline-induced shRNA knockdown)

Measured: cell viability (log2)

CCCCCCCCCCCCCCCCCC(=O)OC(CC(=O)O)C[N+](C)(C)C (stereo not drawn)
inactive: [1] 0.12 | [2] -0.0279 | [3] 0.206 | [4] 0.0207 | [5] 0.187 | [6] 0.0146 | [7] 0.154 | [8] 0.133

CCCCCCCCCCCCCCCC(=O)O[C@H](CC(=O)[O-])C[N+](C)(C)C
inactive: [9] 0.0342 | [10] 0.0241 | [1] 0.194 | [2] 0.0339 | [5] 0.0599 | [6] -0.023
active: [11] -0.454 | [12] -0.672

CCCCCCCCCCCCCCCC(=O)OC(CC(=O)[O-])C[N+](C)(C)C (stereo not drawn)
inactive: [3] 0.153 | [4] 0.133 | [7] 0.18 | [8] 0.0929

NC(=Nc1nc2ccccc2o1)NC(=O)c1sc2ccccc2c1Cl
inactive: [1] 0.078 | [2] 0.000721 | [5] 0.0829 | [6] -0.0453

O=C1c2ccccc2-c2n[nH]c3cccc1c23
inactive: [9] 0.132 | [10] 0.0656 | [1] 0.181 | [2] -0.0312 | [5] -0.0168 | [6] 0.228 | [12] 0.104
active: [11] -0.11

COC1=C(OC)C(=O)c2ccccc2C1=O
inactive: [3] 0.153 | [4] 0.0608 | [7] 0.12 | [8] 0.0758

CCC(C)CCCCC(=O)NC(CCNCS(=O)(=O)O)C(=O)NC(C(=O)NC(CCNCS(=O)(=O)O)C(=O)NC1CCNC(=O)C(C(C)O)NC(=O)C(CCNCS(=O)(=O)O)NC(=O)C(CCNCS(=O)(=O)O)NC(=O)C(CC(C)C)NC(=O)C(CC(C)C)NC(=O)C(CCNCS(=O)(=O)O)NC1=O)C(C)O (stereo not drawn)
inactive: [1] 0.117 | [2] 0.0486 | [5] 0.103 | [6] -0.0146

CC(C)(O)CC[C@@H](O)[C@@](C)(O)[C@H]1CC[C@@]2(O)C3=CC(=O)[C@@H]4C[C@@H](O)[C@@H](O)C[C@]4(C)[C@H]3CC[C@]12C
inactive: [1] 0.0407 | [2] 0.101 | [5] 0.0783 | [6] 0.0234

C=C1C(CCl)(CCl)C2(Cl)C(Cl)C(Cl)C1(Cl)C2(Cl)Cl (stereo not drawn)
inactive: [1] 0.0656 | [2] 0.021 | [5] 0.0692 | [6] 0.132

COC(=O)[C@@H]1OC(=O)C2OC23[C@@]1(C)CCC1[C@@]2(C)CCC(=O)C(C)(C)C2C[C@@H](OC(C)=O)[C@]13C (stereo partly drawn)
inactive: [1] 0.0302 | [2] 0.00682 | [5] 0.123 | [6] 0.0574

O=C(/C=C/c1ccc(O)cc1O)c1ccccc1
inactive: [1] 0.0477 | [2] 0.0515 | [5] 0.136 | [6] 0.0296

COc1cc(/C=C/C(=O)O)ccc1O
inactive: [1] 0.0581 | [2] -0.0401 | [5] 0.12 | [6] -0.00647

COC(=O)/C=C/c1cc(O)ccc1O
inactive: [9] 0.177 | [10] 0.0349 | [1] 0.18 | [2] 0.0134 | [3] 0.108 | [4] 0.184 | [6] -0.137 | [7] 0.0473 | [8] 0.11
active: [5] -0.379 | [11] -0.809 | [12] -0.511

CC(=O)O[C@@H]1CC[C@@]2(C)[C@H](CC[C@@H]3[C@@H]2C[C@H](OC(C)=O)[C@]2(C)[C@@H](C(C)=O)CC[C@@H]32)C1
inactive: [1] 0.135 | [2] 0.117 | [5] 0.0696 | [6] 0.102

CC(C1OC(C)(C)C(O)C1O)[C@@H]1CC[C@]2(C)C3=CCC4C(C)(C)C(=O)CC[C@]4(C)C3CC[C@@]12C (stereo partly drawn)
inactive: [1] 0.062 | [2] 0.126 | [5] 0.148 | [6] 0.137

c1ccc(C2CN3CCSC3=N2)cc1 (stereo not drawn)
active: [5] -0.215 | [11] -0.261
inactive: [9] 0.0711 | [10] 0.0575 | [1] 0.0459 | [2] 0.00911 | [3] 0.102 | [4] 0.0185 | [6] 0.107 | [7] 0.166 | [8] 0.00181 | [12] 0.0697

c1ccc([C@H]2CN3CCSC3=N2)cc1
active: [5] -0.0948 | [11] -0.295
inactive: [9] 0.0743 | [10] 0.0216 | 0.103 µM, library screen: screen3, EWS-FLI1 expression: high (no doxycycline) 0.103 | 0.103 µM, library screen: screen3, EWS-FLI1 expression: low (doxycycline-induced shRNA knockdown) 0.000516 | [1] 0.0991 | [2] 0.0737 | [3] 0.069 | [4] 0.0838 | 0.308 µM, library screen: screen3, EWS-FLI1 expression: high (no doxycycline) 0.127 | 0.308 µM, library screen: screen3, EWS-FLI1 expression: low (doxycycline-induced shRNA knockdown) 0.0938 | 0.926 µM, library screen: screen3, EWS-FLI1 expression: high (no doxycycline) 0.0997 | 0.926 µM, library screen: screen3, EWS-FLI1 expression: low (doxycycline-induced shRNA knockdown) 0.0447 | [6] 0.0839 | [7] 0.126 | [8] 0.0627 | 2.8 µM, library screen: screen3, EWS-FLI1 expression: high (no doxycycline) 0.136 | 2.8 µM, library screen: screen3, EWS-FLI1 expression: low (doxycycline-induced shRNA knockdown) 0.0913 | 8.3 µM, library screen: screen3, EWS-FLI1 expression: high (no doxycycline) 0.12 | 8.3 µM, library screen: screen3, EWS-FLI1 expression: low (doxycycline-induced shRNA knockdown) 0.085 | [12] -0.0899 | 25 µM, library screen: screen3, EWS-FLI1 expression: high (no doxycycline) 0.0427 | 25 µM, library screen: screen3, EWS-FLI1 expression: low (doxycycline-induced shRNA knockdown) 0.11

Brc1ccc([C@H]2CN3CCSC3=N2)cc1
active: [5] -0.357 | [11] -0.468 | [12] -0.309
inactive: [9] 0.216 | [10] 0.000942 | [1] 0.234 | [2] 0.105 | [3] -0.0213 | [4] 0.123 | [6] -0.0691 | [7] 0.117 | [8] 0.109
